27 compounds from PubChem BioAssay can be followed below.

Records with an inconclusive call do not appear. For part of these data: Results with a measured potency or affinity are listed apart. Active and inactive are the calls of the source. Rule as the data show it: active = fluorescence slope change above about 50%; inconclusive = mostly about 31% to 49%; inactive = weaker than that.

In assay [1] the target is ATP-dependent translocase ABCB1 (Homo sapiens) (UniProt P08183). As to the kind of experiment: P-glycoprotein substrate transport blockade – cell-based (AID 377). As to conditions: MDR1-expressing cells, fluorescent substrate accumulation slope; stronger effect = higher value; concentration not given here.
Sequence of ATP-dependent translocase ABCB1 (Homo sapiens) (P08183 whole entry, looked up): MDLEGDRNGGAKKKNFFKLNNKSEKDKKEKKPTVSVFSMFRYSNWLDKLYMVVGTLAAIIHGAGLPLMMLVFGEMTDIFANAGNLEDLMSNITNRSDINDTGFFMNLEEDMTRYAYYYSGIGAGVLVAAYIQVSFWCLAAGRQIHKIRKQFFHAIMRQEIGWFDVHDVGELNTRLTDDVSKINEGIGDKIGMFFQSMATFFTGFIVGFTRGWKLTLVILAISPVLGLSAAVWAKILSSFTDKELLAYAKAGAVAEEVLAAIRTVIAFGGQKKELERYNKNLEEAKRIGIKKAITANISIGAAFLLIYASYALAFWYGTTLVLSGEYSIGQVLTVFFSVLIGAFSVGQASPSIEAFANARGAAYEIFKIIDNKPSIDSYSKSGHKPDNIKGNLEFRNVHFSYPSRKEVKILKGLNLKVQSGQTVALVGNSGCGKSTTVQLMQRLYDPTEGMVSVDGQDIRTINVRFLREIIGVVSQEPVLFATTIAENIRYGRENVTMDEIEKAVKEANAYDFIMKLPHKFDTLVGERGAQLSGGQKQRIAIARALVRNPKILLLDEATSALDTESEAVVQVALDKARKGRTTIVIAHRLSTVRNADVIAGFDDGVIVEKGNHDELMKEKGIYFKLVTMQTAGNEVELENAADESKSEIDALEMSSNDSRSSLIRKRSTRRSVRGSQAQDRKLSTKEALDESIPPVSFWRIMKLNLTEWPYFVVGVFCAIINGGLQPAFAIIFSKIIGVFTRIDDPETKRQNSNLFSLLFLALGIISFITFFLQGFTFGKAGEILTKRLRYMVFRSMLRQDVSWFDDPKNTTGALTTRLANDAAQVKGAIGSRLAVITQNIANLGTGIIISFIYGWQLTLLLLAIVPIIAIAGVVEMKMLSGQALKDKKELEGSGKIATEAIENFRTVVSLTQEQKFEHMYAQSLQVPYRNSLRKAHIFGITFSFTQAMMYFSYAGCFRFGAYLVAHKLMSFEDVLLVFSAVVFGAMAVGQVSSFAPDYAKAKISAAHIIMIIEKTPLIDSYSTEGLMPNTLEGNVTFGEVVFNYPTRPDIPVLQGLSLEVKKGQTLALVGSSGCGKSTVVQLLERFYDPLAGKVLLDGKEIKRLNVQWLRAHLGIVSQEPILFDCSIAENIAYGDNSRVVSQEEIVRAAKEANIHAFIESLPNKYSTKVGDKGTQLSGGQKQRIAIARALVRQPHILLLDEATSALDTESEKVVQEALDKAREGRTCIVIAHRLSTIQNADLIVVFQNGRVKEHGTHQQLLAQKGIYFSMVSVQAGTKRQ
Assay [2] is described as follows: blockers of polyQ-driven CASP3 activation – cell-based (AID 1583). To be noted: polyglutamine-induced caspase-3 activation, cell assay; stronger effect = higher value;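 tested at 10 µM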.
A short description of assay [3]: yeast 75Q aggregation reduction – 75Q-TubU reporter (AID 1593). To be noted: Yeast 75Q polyglutamine aggregation reporter.
The nature of assay [4]: restoration of touch response, mutant HTT neurons – whole organism, C. elegans mechanosensory neurons, N-terminal huntingtin (AID 1599). To be noted: C. elegans polyQ-huntingtin mechanosensory neurons, stronger effect = higher value.
Assay [5] is described as follows: blockers of cytochrome c efflux from mitochondria – biochemical, purified mitochondria (AID 1603).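 Also: mouse liver mitochondria challenged with calcium chloride; signal normalized to the plate average as 100%.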 To be noted: stronger effect = lower value.
The nature of assay [6]: polyglutamine aggregate formation blockers (AID 1604). As to conditions: polyglutamine-induced protein aggregation inhibition assay; stronger effect = higher value; tested at 2.5 µM.

Usually inhibition stands for the relative decrease from the control value, in per cent. As for `O=C(COc1ccc(Cl)cc1)N1CCN(Cc2ccc3c(c2)OCO3)CC1`, the fluorescence slope change in assay [1] is 134% (active). In addition, the inhibition in assay [2] was 60.9%. Also, the score in assay [3] stood at 1.15. In assay [4], this compound displayed a rescue above control of 29.5. Besides, the cytochrome c release ratio in assay [5] was 1.17. Besides, in assay [6], the inhibition of aggregation was 63.9%.

Consider `C#CCN(C)Cc1ccccc1`, for which the fluorescence slope change in assay [1] is 71.9% (active). Besides, in assay [2], the inhibition came out at 17%. The compound also had a score in assay [3] of 1.16. Also, the rescue above control in assay [4] stood at 30.7. In assay [5], the cytochrome c release ratio came out at 1.06. The inhibition of aggregation in assay [6] came to 0%.

In the case of `CCN(CCCCOC(=O)c1ccc(OC)c(OC)c1)C(C)Cc1ccc(OC)cc1` (configuration not stated), in assay [1], the fluorescence slope change is -44.1% (inactive). Also, in assay [2], the inhibition was 24.4%. Moreover, the score in assay [3] was 1.51. In assay [4], this compound showed a rescue above control of 1.7. Also, the cytochrome c release ratio in assay [5] stood at 0.92. Besides, in assay [6], the inhibition of aggregation is 65.1%.

Turning to `CS(=O)(=O)Nc1ccc([N+](=O)[O-])cc1Oc1ccccc1`, the fluorescence slope change in assay [1] was 50.2% (active). Moreover, the inhibition in assay [2] amounted to 6.83%. In addition, the score in assay [3] came to 0.85. The same compound showed a rescue above control in assay [4] of 3.29. Further, in assay [5], the cytochrome c release ratio is 3.47. The inhibition of aggregation in assay [6] was found to be 42.5%.

As for `CC(=O)OCC1=C(C(=O)O)N2C(=O)[C@@H](NC(=O)Cc3cccs3)[C@H]2SC1`, the fluorescence slope change in assay [1] was 2.1% (inactive). Also, the inhibition in assay [2] stood at 11.1%. For the same compound, the score in assay [3] came to 1.29. Moreover, the rescue above control in assay [4] was -1.7. Also, the cytochrome c release ratio in assay [5] was 0.78. Further, the inhibition of aggregation in assay [6] is -17.5%.

As for `CN1CCOC(c2ccccc2)c2ccccc2C1` (configuration not stated), the fluorescence slope change in assay [1] was 5.9% (inactive). Also, the inhibition in assay [2] is 4.24%. In assay [3], this compound had a score of 1.08. In assay [4], this compound yielded a rescue above control of -6.88. Further, the cytochrome c release ratio in assay [5] was found to be 0.83. For the same compound, the inhibition of aggregation in assay [6] amounted to 74.7%.

On to `COC(=O)Nc1nc2ccc(Sc3ccccc3)cc2[nH]1`, for which the fluorescence slope change in assay [1] was 52.1% (active). Moreover, in assay [2], the inhibition was found to be 20.4%. Besides, the score in assay [3] was 0.64. In assay [4], the rescue above control was -1.52. The cytochrome c release ratio in assay [5] stood at 0.87. In assay [6], the inhibition of aggregation came out at 6.35%.

For `CC(C)COCC(CN(Cc1ccccc1)c1ccccc1)N1CCCC1` (configuration not stated), in assay [1], the fluorescence slope change was 131% (active). In addition, in assay [2], the inhibition turned out to be 7.56%. In addition, the score in assay [3] is 1.17. In assay [4], the rescue above control was 1.23. In addition, the cytochrome c release ratio in assay [5] stood at 0.32. The inhibition of aggregation in assay [6] is 23.6%.

Regarding `Nc1ccc(S(=O)(=O)Nc2ccccn2)cc1`, the fluorescence slope change in assay [1] is 12.6% (inactive). The inhibition in assay [2] is -3.18%. In assay [3], this compound displayed a score of 1.17. The compound further had a rescue above control in assay [4] of 5.7. In addition, the cytochrome c release ratio in assay [5] came to 0.88. For the same compound, the inhibition of aggregation in assay [6] was 24.2%.

As to `CC(C)(Oc1ccc(Cl)cc1)C(=O)O`, the fluorescence slope change in assay [1] was 21.7% (inactive). Besides, the inhibition in assay [2] is 17.7%. Also, the score in assay [3] was 1.27. Further, in assay [4], the rescue above control came out at 11.6. Further, in assay [5], the cytochrome c release ratio was 1.13. Moreover, in assay [6], the inhibition of aggregation came out at 38.2%.

With `CCn1cc(C(=O)O)c(=O)c2cc(F)c(N3CCNCC3)nc21`, in assay [1], the fluorescence slope change is 3.6% (inactive). In assay [2], the inhibition was -8.5%. Besides, the score in assay [3] was determined as 1.5. For the same compound, in assay [4], the rescue above control came to 0.62. Besides, the cytochrome c release ratio in assay [5] was 0.92. Moreover, the inhibition of aggregation in assay [6] was -1.85%.

Take `CN1CCC(=C2c3ccccc3CC(=O)c3sccc32)CC1`: the fluorescence slope change in assay [1] was 20.2% (inactive). In addition, the inhibition in assay [2] came out at 9.78%. In assay [3], this compound showed a score of 1.65. In assay [4], this compound yielded a rescue above control of 1.84. Besides, in assay [5], the cytochrome c release ratio worked out at 1.14. For the same compound, the inhibition of aggregation in assay [6] is 57.6%.

`CCCCC1(COC(=O)CCC(=O)O)C(=O)N(c2ccccc2)N(c2ccccc2)C1=O`: in assay [1], the fluorescence slope change is 4.7% (inactive). Also, the inhibition in assay [2] was 9.48%. Moreover, the score in assay [3] is 1.11. For the same compound, the rescue above control in assay [4] worked out at 9.03. In addition, the cytochrome c release ratio in assay [5] was 1.09. In assay [6], the inhibition of aggregation is 57.1%.

For `C/C=C(/C(=C/C)c1ccc(O)cc1)c1ccc(O)cc1`, the fluorescence slope change in assay [1] was 10.7% (inactive). Besides, the inhibition in assay [2] was 31.3%. In assay [3], the score stood at 0.33. The rescue above control in assay [4] is -4.61. For the same compound, in assay [5], the cytochrome c release ratio came to 4.08. In addition, the inhibition of aggregation in assay [6] was 63.2%.

For the compound `COC(=O)[C@H]1[C@H]2C[C@@H]3c4[nH]c5cc(OC)ccc5c4CCN3C[C@H]2C[C@@H](OC(=O)c2cc(OC)c(OC)c(OC)c2)[C@@H]1OC`, the fluorescence slope change in assay [1] is 51.8% (active). Further, the inhibition in assay [2] was -42.7%. The same compound showed a score in assay [3] of 1.16. In assay [4], this compound had a rescue above control of -12.7. Moreover, the cytochrome c release ratio in assay [5] was 1.46. Moreover, the inhibition of aggregation in assay [6] is 63.2%.

As for `CCN(CC)CCNC(=O)c1cc(Cl)c(N)cc1OC`, the fluorescence slope change in assay [1] is 27.9% (inactive). In addition, the inhibition in assay [2] is -5.58%. In assay [3], this compound gave a score of 1.42. This compound also registered a rescue above control in assay [4] of -6.22. For the same compound, in assay [5], the cytochrome c release ratio is 1.15. For the same compound, the inhibition of aggregation in assay [6] came out at 25.8%.

With `Cc1nnc(SCC2=C(C(=O)O)N3C(=O)[C@@H](NC(=O)Cn4cnnn4)[C@H]3SC2)s1`, the fluorescence slope change in assay [1] was -6.8% (inactive). For the same compound, in assay [2], the inhibition was 0.61%. This compound returned a score in assay [3] of 1.27. The rescue above control in assay [4] was 4.54. In assay [5], the cytochrome c release ratio was found to be 0.92. In assay [6], the inhibition of aggregation is 13.4%.

For the compound `CC[C@]12CCCN3CCc4c(n(c5ccccc45)C(=O)C1)[C@@H]32`, in assay [1], the fluorescence slope change was 12.1% (inactive). For the same compound, the inhibition in assay [2] was 11.5%. In addition, the score in assay [3] came to 1.49. The compound further registered a rescue above control in assay [4] of 15.2. Besides, the cytochrome c release ratio in assay [5] is 1.06. Besides, the inhibition of aggregation in assay [6] was found to be 76%.

Take `COc1c2occc2c(OC)c2c(=O)cc(C)oc12`: the fluorescence slope change in assay [1] is 54.2% (active). Also, the inhibition in assay [2] was determined as 3.52%. The score in assay [3] is 0.76. The compound also gave a rescue above control in assay [4] of 0. For the same compound, in assay [5], the cytochrome c release ratio was 1.14. Besides, the inhibition of aggregation in assay [6] is 63.2%.

Consider `CCOc1ccc(NC(C)=O)cc1`, for which the fluorescence slope change in assay [1] is 5.5% (inactive). Further, the inhibition in assay [2] was -10.9%. In assay [3], this compound gave a score of 0.84. In assay [4], the rescue above control was -2.44. In addition, the cytochrome c release ratio in assay [5] worked out at 0.87. Also, in assay [6], the inhibition of aggregation is -59.3%.

In the case of `Cc1cc(C(C)(C)C)cc(C)c1CC1=NCCN1`, the fluorescence slope change in assay [1] is 26.6% (inactive). In addition, the inhibition in assay [2] came out at 23.6%. In assay [3], this compound yielded a score of 1.63. The rescue above control in assay [4] is -3.36. The cytochrome c release ratio in assay [5] came to 1.05. In addition, the inhibition of aggregation in assay [6] was determined as 63.4%.

On to `CN(C)[C@@H]1C(=O)C(C(N)=O)=C(O)[C@@]2(O)C(=O)C3=C(O)c4c(O)ccc(Cl)c4[C@@H](O)[C@H]3C[C@@H]12`, for which the fluorescence slope change in assay [1] was 2.1% (inactive). For the same compound, the inhibition in assay [2] was 13.2%. This compound also returned a score in assay [3] of 0.8. The compound also returned a rescue above control in assay [4] of 0. Also, in assay [5], the cytochrome c release ratio turned out to be 2.6. For the same compound, in assay [6], the inhibition of aggregation is 27.8%.

Take `NC(=NCCCCCCN=C(N)/N=C(\N)Nc1ccc(Cl)cc1)/N=C(\N)Nc1ccc(Cl)cc1`: in assay [1], the fluorescence slope change was 250% (active). Further, the inhibition in assay [2] came out at 66.8%. This compound also came in with a score in assay [3] of 0.16. In assay [4], this compound displayed a rescue above control of 0. In addition, in assay [5], the cytochrome c release ratio was determined as 12.9. For the same compound, the inhibition of aggregation in assay [6] came out at 79.3%.

Consider `NCC1CCC(C(=O)O)CC1` (configuration not stated), for which, in assay [1], the fluorescence slope change was 64.7% (active). The inhibition in assay [2] is -11.3%. The score in assay [3] was 1.25. Moreover, the rescue above control in assay [4] came out at 8.04. Moreover, in assay [5], the cytochrome c release ratio was determined as 0.77. Also, the inhibition of aggregation in assay [6] is 74.7%.

Turning to `O=C(OCC(O)CO)c1ccccc1Nc1ccnc2cc(Cl)ccc12` (configuration not stated), the fluorescence slope change in assay [1] is 88.6% (active). The inhibition in assay [2] was determined as 18.5%. Moreover, in assay [3], the score was 1.22. This compound also yielded a rescue above control in assay [4] of -8.14. The cytochrome c release ratio in assay [5] was 1.02. Besides, the inhibition of aggregation in assay [6] is 23.8%.

Take `CN1CCC[C@@H]1CCO[C@](C)(c1ccccc1)c1ccc(Cl)cc1`: the fluorescence slope change in assay [1] was 188% (active). Further, the inhibition in assay [2] was determined as 2.42%. The compound also came in with a score in assay [3] of 1.25. Further, the rescue above control in assay [4] turned out to be 0. Also, the cytochrome c release ratio in assay [5] turned out to be 1.13. The inhibition of aggregation in assay [6] was 76.2%.

As for `CN1CCC(OC(c2ccccc2)c2ccccc2)CC1`, the fluorescence slope change in assay [1] is 7.9% (inactive). In addition, the inhibition in assay [2] is -34.9%. For the same compound, the score in assay [3] turned out to be 1.74. In assay [4], this compound had a rescue above control of -9.83. In assay [5], the cytochrome c release ratio was found to be 1.09. In addition, the inhibition of aggregation in assay [6] amounted to 81.6%.
